Experimental findings from PubChem BioAssay (Tox21) are described below.

Assay [1] in a line: qHTS assay to identify small molecule antagonists of the estrogen receptor alpha (ER-alpha) signaling pathway using the BG1 cell line in the presence of 0.1 nM 17-beta-estradiol - cell viability counter screen (AID 1259241). Also: nearly all actives have a fitted effect of over 40% in size. Also: potency is read from the fitted curve at half-maximal effect. In a few lines:
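VM7Luc4E2 cells (endogenous full-length ER-alpha, 4xERE-luciferase), cultured 5 days in charcoal-stripped serum, exposed to compounds with 0.1 nM 17beta-estradiol (final) for 22 hr at 37C. Viability read in same wells as live-cell protease fluorescence after 30 min.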
A general note: qHTS replaces the single test concentration by a dilution series.

Assay [2] is described as follows: qHTS assay to identify small molecule antagonists of the androgen receptor (AR) signaling pathway using the MDA cell line in the presence of 0.5 nM R1881 - cell viability counter screen (AID 1259242). Also: nearly all actives have a fitted effect of over 45% in size. Also: potency is read from the fitted curve at half-maximal effect. An outline of the steps:
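Human breast carcinoma MDA-kb2 cells, cultured without CO2, receive compounds alongside 0.5 nM (final) R1881 agonist. After 16 hr at 37C, viability is taken as live-cell protease signal.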

Assay [3] has as its target Estrogen receptor (Homo sapiens) (UniProt P03372). Briefly: qHTS assay to identify small molecule antagonists of the estrogen receptor alpha (ER-alpha) signaling pathway using the BG1 cell line in the presence of 0.1 nM 17-beta-estradiol (AID 1259244). Also: nearly all actives have a fitted effect of over 50% in size. Also: potency is read from the fitted curve at half-maximal effect. In a few lines:
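Seeding of stripped-serum-adapted VM7Luc4E2 cells, 24 h attachment, compound transfer, then 0.1 nM final 17beta-estradiol; after 22 h incubation, ONE-Glo reagent and luminescence reading.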

Assay [4] is described as follows: qHTS assay to identify small molecule HDAC inhibitors (AID 1259364). Also: potency is read from the fitted curve at half-maximal effect.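 Also: wild-type HCT-116 cells with endogenous class I/II HDAC activity; nearly all actives have a fitted effect of over 45% in size.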 In a few lines:
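After a 2 hr compound incubation (37C, 5% CO2), HCT-116 cells seeded at 1,500/well the day before received HDAC-Glo reagent; signal read as luminescence after 30 min at room temperature.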

Assay [5] is described as follows: qHTS assay to identify small molecule HDAC inhibitors - cell viability counter screen (AID 1259365). Also: nearly all actives have a fitted effect of over 50% in size. Also: potency is read from the fitted curve at half-maximal effect. An outline of the steps:
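Wild-type HCT-116 cells, 1,500/well, cultured overnight, then compound-treated 2 h at 37 C. Viability measured as ATP luminescence with CellTiter-Glo after 30 min at room temperature.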

Assay [6] is described as follows: qHTS assay to identify small molecule agonists of the sonic hedgehog signaling (Shh) pathway - cell viability counter screen (AID 1259366). Also: nearly all actives have a fitted effect of over 50% in size. Also: potency is read from the fitted curve at half-maximal effect. An outline of the steps: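 NIH/3T3-derived Gli1-Luc reporter cells, 2,000 per well, received compound after 4 h and were treated about 23 h at 37C. Viability measured in the same wells by CellTiter-Fluor fluorescence after 1 h.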

Assay [7] is described as follows: qHTS assay to identify small molecule antagonists of the sonic hedgehog signaling (Shh) pathway - cell viability counter screen (AID 1259367). Also: nearly all actives have a fitted effect of over 55% in size. Also: potency is read from the fitted curve at half-maximal effect. An outline of the steps: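 Tox21 library chemicals were tested on a Gli1-Luc NIH/3T3 clone (2,000 cells/well) stimulated by conditioned medium; viability was quantified as fluorescence from CellTiter-Fluor reagent added at 23 hr.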

A short description of assay [8]: qHTS assay to identify small molecule agonists of the sonic hedgehog signaling (Shh) pathway (AID 1259368; calls by dose curve; also: nearly all actives have a fitted effect of over 15% in size; also: potency is read from the fitted curve at half-maximal effect). In a few lines: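 Stable NIH/3T3 Gli1-Luc reporter clone; 24 hr cpd exposure after a 4 hr settling period; luminescence endpoint.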
The nature of assay [9]: qHTS assay to identify small molecule antagonists of the sonic hedgehog signaling (Shh) pathway (AID 1259369; calls by dose curve; also: nearly all actives have a fitted effect of over 45% in size; also: potency is read from the fitted curve at half-maximal effect). In a few lines:
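Gli1 transcriptional reporter (firefly Luc) in NIH/3T3 background, conditioned-medium activated. 24hr exposure, luminescence endpoint.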

A short description of assay [10]: qHTS assay to identify small molecule agonists of the androgen receptor (AR) signaling pathway in the presence of an antagonist - cell viability counter screen (AID 1259379). Also: nearly all actives have a fitted effect of over 25% in size. Also: potency is read from the fitted curve at half-maximal effect. An outline of the steps:
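Counter screen for cell viability run in parallel with the AR agonist-mode luciferase assay. MDA-kb2 cells were co-treated with nilutamide (3.0uM final) and compounds, then incubated 16 hr at 37C, and CellTiter-Fluor fluorescence was measured.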

Assay [11] is described as follows: qHTS assay to identify small molecule agonists of the estrogen receptor beta (ER-beta) signaling pathway - cell viability counter screen (AID 1259380). Also: nearly all actives have a fitted effect of over 30% in size. Also: potency is read from the fitted curve at half-maximal effect. An outline of the steps:
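In this qHTS counter screen, HEK293T cells carrying an ER-beta/UAS beta-lactamase reporter, grown in 2% charcoal-stripped FBS, received compound for 16 hr; ATP-based CellTiter-Glo luminescence was then read after 30 min at room temperature.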

A short description of assay [12]: qHTS assay to identify small molecule antagonists of the estrogen receptor beta (ER-beta) signaling pathway - cell viability counter screen (AID 1259382). Also: nearly all actives have a fitted effect of over 55% in size. Also: potency is read from the fitted curve at half-maximal effect. An outline of the steps:
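HEK293T ER-beta-UAS-bla, 2% charcoal-stripped FBS; compounds + 1nM E2 16 hr 37C; CellTiter-Glo luminescence, 30 min RT.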

Assay [13] deals with Estrogen receptor (Homo sapiens) (UniProt P03372). In words: qHTS assay to identify small molecule agonists of the estrogen receptor alpha (ER-alpha) signaling pathway in the presence of an antagonist (AID 1259383; calls by dose curve; also: top concentration of the series differs between compounds; nearly all actives have a fitted effect of over 15% in size). In a few lines: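 ER-alpha agonism measured under antagonist challenge: 10.0nM ICI-182,780 (final) plus compound, 15 concentrations, 22hr, VM7Luc4E2 ERE-luciferase cells. Read by luminescence.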

Assay [14] can be described thus: qHTS assay to identify small molecule agonists or antagonists of the thyroid stimulating hormone receptor (TSHR) signaling pathway - wild type cell line counter screen (AID 1259384; calls by dose curve). In a few lines:
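Wild-type Hek293 cells, 800/well, 18 h at 37C, then compound with Ro20-1724 for 30 min RT. cAMP by HTRF (cAMP-d2/anti-cAMP cryptate), 1 h RT, fluorescence read. 15 concentrations, triplicates.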

In assay [15] the target is Thyrotropin receptor (Homo sapiens) (UniProt P16473). Briefly: qHTS assay to identify small molecule antagonists of the thyroid stimulating hormone receptor (TSHR) signaling pathway (AID 1259385; calls by dose curve; also: nearly all actives have a fitted effect of over 20% in size; also: potency is read from the fitted curve at half-maximal effect). In a few lines: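 TSHR-HEK293 cells (800/well) plated 18 h, then compounds with Ro20-1724 and TSH at 1.5 ng/mL final, 30 min at room temperature. cAMP quantified by HTRF (cAMP-d2/anti-cAMP-cryptate, 1 h); 15 concentrations in triplicate.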

Assay [16] in a line: qHTS assay to identify small molecule agonists of the estrogen receptor alpha (ER-alpha) signaling pathway in the presence of an antagonist - cell viability counter screen (AID 1259386). Also: nearly all actives have a fitted effect of over 30% in size. Also: potency is read from the fitted curve at half-maximal effect. An outline of the steps: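 Steps: 5-day stripped-FBS culture; seed and incubate 24hr; add ICI-182,780 (10.0nM final); pin 15-point compound titration; incubate 22hr at 37C; add CellTiter-Fluor at 21hr; read fluorescence.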

For assay [17], the target named is Estrogen receptor beta (Homo sapiens) (UniProt Q92731). Briefly: qHTS assay to identify small molecule agonists of the estrogen receptor beta (ER-beta) signaling pathway (AID 1259377; active = well fitted activation curve with a large enough effect in the signal ratio in the repeat runs, not every such curve was filed as active; the % refers to the signal ratio). An outline of the steps: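 ER-beta-UAS-bla HEK293T cells in medium with 2% charcoal-stripped FBS were exposed to compounds for 16 h at 37C. Beta-lactamase reporter activity was read as fluorescence after 2 h with LiveBLAzer B/G FRET substrate at room temperature.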

The target is the same in assay [18]. In words: qHTS assay to identify small molecule antagonists of the estrogen receptor beta (ER-beta) signaling pathway (AID 1259378; active = well fitted inhibition curve with a large enough effect in the signal ratio in the repeat runs, not every such curve was filed as active; the % refers to the signal ratio). In a few lines:
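ER-beta-UAS-bla HEK293T cells in 2% charcoal-stripped FBS medium treated with compound plus 1nM final 17-beta-estradiol for 16 hr at 37C. Beta-lactamase reporter read by FRET substrate fluorescence after 2 hours at room temperature.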

Molecules are shown by their SMILES. Several values for one entry are separate records, joined by “and”; a condition that tells them apart may be missing. Identical values can stand only once. Inconclusive results are not listed. Activity calls are given as the source filed them. Unless noted, calls follow the shape of the dose curve; as a rule, active = well fitted curve in the direction sought with a large enough effect in the repeat runs; inconclusive = weak or mixed curves; inactive = no such curve, though single readings can be large; an effect the other way counts as inactive or inconclusive.

Estrogen receptor (Homo sapiens), sequence (P03372 whole entry, looked up): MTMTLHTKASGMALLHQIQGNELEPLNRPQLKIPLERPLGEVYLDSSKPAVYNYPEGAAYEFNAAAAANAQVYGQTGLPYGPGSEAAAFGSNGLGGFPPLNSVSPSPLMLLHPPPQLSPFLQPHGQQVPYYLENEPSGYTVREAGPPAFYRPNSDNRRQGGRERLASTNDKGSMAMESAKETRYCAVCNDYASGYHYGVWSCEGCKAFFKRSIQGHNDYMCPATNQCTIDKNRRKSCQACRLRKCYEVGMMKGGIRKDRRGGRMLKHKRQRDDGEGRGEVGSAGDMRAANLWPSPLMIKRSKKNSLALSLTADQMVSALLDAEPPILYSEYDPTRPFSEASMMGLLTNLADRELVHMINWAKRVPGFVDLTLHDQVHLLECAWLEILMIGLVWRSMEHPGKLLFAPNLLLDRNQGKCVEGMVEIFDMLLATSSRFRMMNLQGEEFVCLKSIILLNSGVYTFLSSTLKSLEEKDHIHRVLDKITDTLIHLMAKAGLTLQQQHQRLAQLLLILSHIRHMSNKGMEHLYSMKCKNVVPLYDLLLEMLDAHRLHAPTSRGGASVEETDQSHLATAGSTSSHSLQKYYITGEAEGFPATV
Thyrotropin receptor (Homo sapiens), sequence (P16473 whole entry, looked up): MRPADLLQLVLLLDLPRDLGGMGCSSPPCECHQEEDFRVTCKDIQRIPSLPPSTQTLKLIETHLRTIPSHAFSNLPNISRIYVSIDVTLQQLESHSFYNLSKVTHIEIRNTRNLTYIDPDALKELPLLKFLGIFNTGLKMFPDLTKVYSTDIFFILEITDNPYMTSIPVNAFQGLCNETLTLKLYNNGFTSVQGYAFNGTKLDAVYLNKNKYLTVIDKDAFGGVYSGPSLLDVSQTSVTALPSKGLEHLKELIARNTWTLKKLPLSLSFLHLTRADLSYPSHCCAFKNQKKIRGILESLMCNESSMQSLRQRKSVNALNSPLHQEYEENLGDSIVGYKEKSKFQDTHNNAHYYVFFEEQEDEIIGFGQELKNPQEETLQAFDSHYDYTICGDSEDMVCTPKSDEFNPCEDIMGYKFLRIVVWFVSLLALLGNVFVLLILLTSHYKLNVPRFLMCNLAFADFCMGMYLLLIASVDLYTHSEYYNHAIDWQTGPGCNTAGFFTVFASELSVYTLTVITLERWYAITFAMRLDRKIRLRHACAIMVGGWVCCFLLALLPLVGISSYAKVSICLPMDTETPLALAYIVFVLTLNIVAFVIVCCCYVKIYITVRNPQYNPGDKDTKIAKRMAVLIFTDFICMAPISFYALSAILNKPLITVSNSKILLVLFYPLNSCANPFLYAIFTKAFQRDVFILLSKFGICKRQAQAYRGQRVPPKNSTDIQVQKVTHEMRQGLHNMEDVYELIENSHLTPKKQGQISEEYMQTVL
Estrogen receptor beta (Homo sapiens), sequence (Q92731 whole entry, looked up): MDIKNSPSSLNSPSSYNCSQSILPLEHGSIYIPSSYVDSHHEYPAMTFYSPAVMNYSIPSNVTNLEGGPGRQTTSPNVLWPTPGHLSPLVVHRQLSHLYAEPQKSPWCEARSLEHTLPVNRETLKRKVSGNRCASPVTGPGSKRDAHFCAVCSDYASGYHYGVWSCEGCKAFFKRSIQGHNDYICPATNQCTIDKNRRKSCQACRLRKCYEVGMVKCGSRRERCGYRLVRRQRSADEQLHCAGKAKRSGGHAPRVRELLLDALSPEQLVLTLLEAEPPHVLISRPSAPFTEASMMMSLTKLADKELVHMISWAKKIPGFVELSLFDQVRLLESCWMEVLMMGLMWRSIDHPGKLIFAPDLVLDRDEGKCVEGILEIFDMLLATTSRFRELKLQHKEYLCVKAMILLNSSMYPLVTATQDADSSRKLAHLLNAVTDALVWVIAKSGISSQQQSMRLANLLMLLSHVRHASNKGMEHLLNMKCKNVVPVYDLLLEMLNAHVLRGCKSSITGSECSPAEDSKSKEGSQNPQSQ

For `CC[C@H](C)[C@H]1O[C@]2(C=C[C@@H]1C)C[C@@H]1C[C@@H](C/C=C(\C)[C@@H](O[C@H]3C[C@H](OC)[C@@H](O[C@H]4C[C@H](OC)[C@@H](NC)[C@H](C)O4)[C@H](C)O3)[C@@H](C)/C=C/C=C3\CO[C@@H]4[C@H](O)C(C)=C[C@@H](C(=O)O1)[C@]34O)O2`, the Potency was 15.4 µM (active) in assay [1]; 17.2 µM (active) in [2]; 10.9 µM (active) in assay [3]; 48.6 µM (active) in [5]; 12.2 µM (active) in [6]; 13.7 µM (active) in [7]. For the same compound, the Potency in [9] is 3.06 µM (active); in assay [10], 19.3 µM (active); in [11], 9.69 µM (active); in assay [12], 21.7 µM (active); in [15] it was 27.3 µM (active); in [16] it was 27.3 µM (active). Moreover, the Potency entry in assay [4], in [8], in assay [13] and in assay [14] was “inactive” each time.

Turning to `CCN(CC)CCc1c[nH]c2ccccc12`, the Potency result in assay [1], in [2], in assay [3], in assay [4], in [5] and in [6] was “inactive” each time. For the same compound, the Potency result in [7], in assay [17], in assay [11], in assay [12], in [13] and in assay [14] was “inactive” in each case. In addition, in assay [15], the Potency result was “inactive”. Further, in assay [9], the Potency was 50.9 µM (active).

For the compound `COc1nc(C)nc(NC(=O)NS(=O)(=O)c2ccccc2Cl)n1`, the Potency result in assay [1], in assay [2], in [3], in [4], in assay [5] and in assay [6] was “inactive” in each case. For the same compound, the Potency entry in assay [7], in assay [8], in assay [9], in [18], in assay [11] and in [12] was “inactive” each time. Further, the Potency result in assay [13], in assay [14], in [15] and in assay [16] was “inactive” throughout.

As to `c1csc(-c2ccc(-c3cccs3)s2)c1`, the Potency entry in assay [1], in assay [2], in [3], in assay [5], in assay [6] and in assay [7] was “inactive” in each case. For the same compound, the Potency result in [9], in assay [10], in assay [11], in assay [12], in assay [14] and in [15] was “inactive” in each case. Also, the Potency entry in assay [16] is “inactive”. For the same compound, the Potency in [4] is 5.45 µM (active); in assay [8], 9.69 µM (active).

For `CCCCN(CCCC)C(=S)S`, the Potency entry in assay [1], in [2], in assay [3], in [4], in assay [5] and in assay [6] was “inactive” throughout. Besides, the Potency entry in [8], in assay [9], in assay [10], in [11], in assay [12] and in assay [13] was “inactive” each time. In addition, the Potency entry in assay [16] is “inactive”.

`C=C(C)C(=O)[O][Sn]([CH2]CCC)([CH2]CCC)[CH2]CCC`: the Potency in [1] is 0.77 µM (active); in assay [2], 0.545 µM (active); in assay [3], 0.486 µM (active); in [5] it was 12.2 µM (active); in assay [6], 0.172 µM (active); in assay [7] it was 0.486 µM (active). The Potency is 0.217 µM (active) in assay [9]; 1.72 µM (active) in assay [10]; 1.37 µM (active) in [11]; 1.54 µM (active) in [12]; 12.2 µM (active) in [15]; 8.63 µM (active) in [16]. Also, the Potency result in assay [4], in assay [8], in assay [13] and in assay [14] was “inactive” throughout.

Regarding `c1ccc(N=NNc2ccccc2)cc1`, the Potency result in assay [1], in assay [2], in assay [3], in assay [5], in [6] and in [7] was “inactive” in each case. In addition, the Potency result in assay [12], in [13], in assay [14] and in [15] was “inactive” each time. Also, the Potency in assay [4] was 15.9 µM (active) and 24.3 µM (active); in assay [16], 28.3 µM (active) and 27.3 µM (active).

In the case of `ClC1=C(Cl)[C@]2(Cl)[C@H]3[C@H]([C@@H]4C=C[C@H]3C4)[C@@]1(Cl)C2(Cl)Cl`, the Potency entry in assay [1], in assay [2], in [3], in [4], in assay [5] and in assay [6] was “inactive” in each case. Also, the Potency entry in assay [7], in [8], in assay [9], in [12], in assay [13] and in assay [14] was “inactive” in each case. For the same compound, the Potency result in assay [15] and in [16] was “inactive” each time. The Potency in assay [11] is 61.1 µM (active).
